Measured values: the supplement of paper PMC3414501
Where a name gives a salt, the structure may show the parent alone.

Key:
[1] = test system: S. cerevisiae SK1 pCDA2-eGFP (USY613), sporulating; assay: CDA2-GFP sporulation assay sensitivity score (z-score vs DMSO controls); higher = stronger inhibition of sporulation, active = hit call of the paper;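 also: active if sensitivity score above 5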
[2] = test system: S. cerevisiae NKY1551 his4x/his4B, sporulating; assay: HIS4 meiotic recombination assay sensitivity score (z-score vs DMSO controls); higher = stronger inhibition of sporulation/recombination, active = hit call of the paper;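 also: active if sensitivity score above 5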
[3] = test system: S. cerevisiae AD1-9 (efflux-pump deficient), vegetative growth in YPD; assay: growth sensitivity score (doubling time z-score vs DMSO controls); higher = slower growth, strongly negative scores also mark growth inhibition (complete suppression), active = hit call of the paper
Outline: (§1)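 Optical density of Saccharomyces cerevisiae cultures in microtiter plates was followed every 15 min for 24 hours after seeding at an OD600 of 0.065. Eight solvent-only wells were run per experiment. Growth sensitivity scores were found by subtracting the solvent-only mean from the compound mean and dividing by the solvent-only standard deviation.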

[4] = test system: S. cerevisiae BY4741 (wild-type), vegetative growth in YPD; assay: as above
Outline: as §1

Compound	CDA2-GFP sporulation assay sensitivity score [1]	HIS4 meiotic recombination assay sensitivity score [2]	growth sensitivity score [3]	growth sensitivity score [4]
CCCCC1=NC2(CCCC2)C(=O)N1Cc1ccc(-c2ccccc2-c2nnn[nH]2)cc1 [Irbesartan] (stock concentration (mM, diluted 1:100): 10.1)	-0.17 (inactive)	-0.26 (inactive)	-0.82 (inactive)	-0.72 (inactive)
CC(C)c1ccc2c(c1)c(SC(C)(C)C)c(CC(C)(C)C(=O)O)n2Cc1ccc(Cl)cc1 [Tocris-1311] (stock concentration (mM, diluted 1:100): 10)	11.2 (active)	-0.42 (inactive)	6.29 (active)	-0.4 (inactive)
CNC(=N)NCCC[C@H](N)C(=O)O [omega-N-Methylarginine] (stock concentration (mM, diluted 1:100): 9.3)	1.34 (inactive)	-0.29 (inactive)	-3.59	-0.56 (inactive)
Oc1ccc(C2CNCCc3c2cc(O)c(O)c3Cl)cc1 (configuration not stated) [Fenoldopam mesylate] (stock concentration (mM, diluted 1:100): 7.7)	-0.81 (inactive)	-0.24 (inactive)	-1.09 (inactive)	-0.74 (inactive)
COc1nc(C)nc(Cl)c1NC1=NCCN1 [Moxonidine hydrochloride] (stock concentration (mM, diluted 1:100): 9.2)	0.6 (inactive)	-0.58 (inactive)	-1.22 (inactive)	0.19 (inactive)
CC(C)(C#N)c1cc(Cn2cncn2)cc(C(C)(C)C#N)c1 [Anastrozole] (stock concentration (mM, diluted 1:100): 10)	3.64 (inactive)	0.04 (inactive)	-1.94 (inactive)	-0.82 (inactive)
O=[N+]([O-])c1cccc2cn[nH]c12 [7-Nitroindazole] (stock concentration (mM, diluted 1:100): 10)	2.93 (inactive)	-1.75 (inactive)	-1.05 (inactive)	0.06 (inactive)
COCCOC(=O)C1=C(C)NC(C)=C(C(=O)OC(C)C)C1c1cccc([N+](=O)[O-])c1 (configuration not stated) [Nimodipine] (stock concentration (mM, diluted 1:100): 10)	0.44 (inactive)	4.27 (inactive)	260 (active)	0.46 (inactive)
CN(C)CCOC(c1ccccc1)c1ccccc1 [Diphenhydramine hydrochloride] (stock concentration (mM, diluted 1:100): 10)	2.11 (inactive)	8.82 (active)	3.46 (active)	0.81 (inactive)
COc1cc(N)c(Cl)cc1C(=O)NC1CCN(CCCOc2ccc(F)cc2)CC1OC (configuration not stated) [Cisapride] (stock concentration (mM, diluted 1:100): 10.5)	0.78 (inactive)	-0.37 (inactive)	8.05 (active)	1.35 (inactive)
CO[C@H]1/C=C/O[C@@]2(C)Oc3c(C)c(O)c4c(O)c(c(/C=N/N5CCN(C6CCCC6)CC5)c(O)c4c3C2=O)NC(=O)/C(C)=C\C=C\[C@H](C)[C@H](O)[C@@H](C)[C@@H](O)[C@@H](C)[C@H](OC(C)=O)[C@@H]1C [Rifapentine] (stock concentration (mM, diluted 1:100): 10)	14.2 (inactive)	-0.69 (inactive)	-0.99 (inactive)	0.15 (inactive)
CC(C(=O)O)c1ccc(CC2CCCC2=O)cc1 (configuration not stated) [Loxoprofen sodium] (stock concentration (mM, diluted 1:100): 9.1)	-0.04 (inactive)	-0.15 (inactive)	-0.52 (inactive)	-0.61 (inactive)
CC(C)[C@H](N)C(=O)OCCOCn1cnc2c(=O)nc(N)[nH]c21 [Valaciclovir hydrochloride] (stock concentration (mM, diluted 1:100): 9)	0.8 (inactive)	0.04 (inactive)	-0.28 (inactive)	0.36 (inactive)
CN(C)CC[C@@H](c1ccc(Cl)cc1)c1ccccn1 [Dexchlorpheniramine maleate] (stock concentration (mM, diluted 1:100): 7)	7.64 (inactive)	2.35 (inactive)	-0.12 (inactive)	0.54 (inactive)
CN(C)CCN(Cc1ccccc1)c1ccccn1 [Tripelennamine hydrochloride] (stock concentration (mM, diluted 1:100): 10)	0.92 (inactive)	8.14 (active)	0.66 (inactive)	1.04 (inactive)
Oc1ccc(/C=C/c2cc(O)cc(O)c2)cc1 [Resveratrol] (stock concentration (mM, diluted 1:100): 10)	5.86 (inactive)	1.16 (inactive)	-0.99 (inactive)	-0.21 (inactive)
C/C=C1\[C@H]2C=C(C)C[C@]1(N)c1ccc(=O)[nH]c1C2 [Huperzine a] (stock concentration (mM, diluted 1:100): 10)	3.17 (inactive)	-0.7 (inactive)	1.24 (inactive)	-1.79 (inactive)

Compound	CDA2-GFP sporulation assay sensitivity score [1]	HIS4 meiotic recombination assay sensitivity score [2]	growth sensitivity score [3]	growth sensitivity score [4]
CN(C)CCOC(C)(c1ccccc1)c1ccccn1 (configuration not stated) [Doxylamine succinate] (stock concentration (mM, diluted 1:100): 10)	-0.3 (inactive)	1.01 (inactive)	-0.68 (inactive)	1.39 (inactive)
N[C@@H]1CONC1=O [D-Cycloserine] (stock concentration (mM, diluted 1:100): 10)	0.63 (inactive)	-5.18 (inactive)	1.38 (inactive)	1.58 (inactive)
COc1ccc2c3c1O[C@H]1C[C@@H](O)C=C[C@@]31CCN(C)C2 [Galanthamine] (stock concentration (mM, diluted 1:100): 8.8)	-0.36 (inactive)	-0.9 (inactive)	-1.27 (inactive)	0.11 (inactive)
Cc1ncc([N+](=O)[O-])n1CCO [Metronidazole] (stock concentration (mM, diluted 1:100): 10)	0.28 (inactive)	0.15 (inactive)	-0.99 (inactive)	-0.2 (inactive)
Cc1onc(-c2ccccc2)c1-c1ccc(S(N)(=O)=O)cc1 [Valdecoxib] (stock concentration (mM, diluted 1:100): 10)	-1.13 (inactive)	-1.51 (inactive)	11 (active)	0.72 (inactive)
CO[C@H]1/C=C/O[C@@]2(C)Oc3c(C)c(O)c4c(O)c(c5c(nc6cc(C)ccn65)c4c3C2=O)NC(=O)/C(C)=C\C=C\[C@H](C)[C@H](O)[C@@H](C)[C@@H](O)[C@@H](C)[C@H](OC(C)=O)[C@@H]1C [Rifaximin] (stock concentration (mM, diluted 1:100): 10)	4.99 (inactive)	-0.87 (inactive)	-1.56 (inactive)	-1.64 (inactive)
COc1ccc2[nH]c([S+]([O-])Cc3ncc(C)c(OC)c3C)nc2c1 (configuration not stated) [Esomeprazole mg] (stock concentration (mM, diluted 1:100): 4.8)	3.2 (inactive)	0.32 (inactive)	-2.89	0.69 (inactive)
CCN1CC(CCN2CCOCC2)C(c2ccccc2)(c2ccccc2)C1=O (configuration not stated) [Doxapram hydrochloride] (stock concentration (mM, diluted 1:100): 10.4)	-0.58 (inactive)	1.8 (inactive)	-0.91 (inactive)	-0.29 (inactive)
CN1CCN2c3ncccc3Cc3ccccc3C2C1 (configuration not stated) [Mirtazapine] (stock concentration (mM, diluted 1:100): 10)	12.7 (inactive)	3.31 (inactive)	2.89 (active)	-0.03 (inactive)
CC(=O)Oc1ccccc1C(=O)Nc1ncc([N+](=O)[O-])s1 [Nitazoxanide] (stock concentration (mM, diluted 1:100): 10)	7.92 (active)	6.54 (active)	0.16 (inactive)	1.77 (inactive)
NC(N)=Nc1nc(CSCC/C(N)=N/S(N)(=O)=O)cs1 [Famotidine] (stock concentration (mM, diluted 1:100): 10)	0.3 (inactive)	-0.42 (inactive)	-2.06	-0.98 (inactive)
Cc1nccn1CC1CCc2c(c3ccccc3n2C)C1=O (configuration not stated) [Ondansetron hcl] (stock concentration (mM, diluted 1:100): 8.9)	-0.41 (inactive)	-0.73 (inactive)	-1.11 (inactive)	-0.22 (inactive)
O=C(O)Cc1ccccc1Nc1c(Cl)cccc1Cl [Diclofenac] (stock concentration (mM, diluted 1:100): 10)	0.82 (inactive)	0.28 (inactive)	4.97 (active)	1.48 (inactive)
CC(=O)NCCCCCCNC(C)=O [Hexamethylene bisacetamide] (stock concentration (mM, diluted 1:100): 10)	0.71 (inactive)	-0.63 (inactive)	1.99 (inactive)	1.69 (inactive)
CCOc1cc(N)c(Cl)cc1C(=O)NCC1CN(Cc2ccc(F)cc2)CCO1 (configuration not stated) [Mosapride citrate] (stock concentration (mM, diluted 1:100): 6.9)	1.67 (inactive)	-0.43 (inactive)	17.2 (active)	3.25 (active)
CCC(=O)O[C@]1(C(=O)SCF)[C@H](C)C[C@H]2[C@@H]3C[C@H](F)C4=CC(=O)C=C[C@]4(C)[C@@]3(F)[C@@H](O)C[C@@]21C [Fluticasone propionate] (stock concentration (mM, diluted 1:100): 10)	-2.57 (inactive)	-1.24 (inactive)	-1.65 (inactive)	-0.58 (inactive)
